The text below walks through data of PubChem BioAssay (NCI).

The panel holds about 83,000 compounds, 20% with a hit somewhere; the sample as a whole holds those more often.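 Each cell line was grown in a 96-well plate and treated with one concentration of compound for 48 hours. Values below 10 were considered active.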 Active and inactive are the calls of the source.

In this experiment the test system is 786-0 renal. The experiment in a line: NCI-60 one-dose screen, 48 h (100 = growth as untreated, 0 = no growth, -100 = all killed). The note with it: 10 µM unless noted.
In the case of `C[N+]1(C)C2CC[C@@H]1CC(OC(=O)C(O)c1ccccc1)C2` (stereo not given in full), the growth was 104% (inactive).

For `CC(C)Sc1nc(-c2ccc(Br)cc2)c(C#N)c(N2CCCCC2)n1`, the growth was 82.7% (inactive).

As for `CCOC(=O)c1sc(NC(=O)COc2cccc(/C=C3\CCc4cc(OC)ccc4C3=O)c2)nc1C`, the growth was 88.1% (inactive).

On to `Nc1ccc(Oc2c(F)c(F)c(Oc3ccc(N)cc3)c(F)c2F)cc1`, for which the growth was 106% (inactive).

Turning to `CC12CCC3C(=CCc4cc(O)ccc43)C1CCC2=O` (stereo not given), the growth was 105% (inactive).

`COc1cccc(C2=NN(C(C)=O)C(c3cc(OC)c(OC)c(OC)c3)C2)c1` (stereo not given): the growth was 30% (inactive).

For `Cc1ccc(S(=O)(=O)NCCN2c3nc4ccccc4cc3Sc3cc4ccccc4nc32)cc1`, the growth was 61.9% (inactive).

Regarding `COc1cc(-c2nc3nc4sc(C)c(C)c4c(=O)n3[nH]2)cc(OC)c1OC`, the growth is 87.9% (inactive).

In the case of `O=C(CNc1ccc2c(c1)C(=O)c1ccccc1C2=O)Nc1ccc2c(c1)C(=O)c1ccccc1C2=O`, the growth was -90.3% (active).

In the case of `CC(C)=CCNc1ncnc2c1ncn2C1OC(COP(=O)(O)O)C(O)C1O` (stereo not given), the growth is 43.3% (inactive).

In the case of `CCCCc1ccc(C(N)=O)nc1`, the growth was 92.6% (inactive).

Turning to `Oc1ccccc1/C=N/N1CCCCCC1`, the growth was 110% (inactive).

Take `CCOc1nc(-c2ccco2)n2nc(-c3ccco3)cc2n1`: the growth is 103% (inactive).

Regarding `Cc1onc(-c2ccccc2Cl)c1C(=O)N[C@@H]1C(=O)N2[C@@H]1SC(C)(C)[C@@H]2C(=O)O`, the growth is 99% (inactive).

Consider `O=C(Nc1ccccc1)P(=O)(O)c1ccccc1`, for which the growth was 110% (inactive).

For the molecule `CC(C)CC1NC(=O)C(CCCN)NC(=O)C(C(C)C)NC(=O)C2CCCN2C(=O)C(Cc2ccccc2)NC(=O)C(CC(C)C)NC(=O)C(CCCN)NC(=O)C(C(C)C)NC(=O)C2CCCN2C(=O)C(Cc2ccccc2)NC1=O` (stereo not given), the growth is -85.9% (active).

As for `Cc1nn(-c2nc3ccccc3s2)c(C)c1Oc1ccccc1O`, the growth is 89.2% (inactive).

`O=C(/C=C/c1ccc([N+](=O)[O-])cc1)c1ccc2c3c(cccc13)CC2`: the growth was 83.9% (inactive).

On to `O=C(N/N=C/c1cccc([N+](=O)[O-])c1)c1ccc(Br)o1`, for which the growth is 92.5% (inactive).

As for `CCN(Cc1cccc(S(=O)(=O)[O-])c1)c1ccc(C(=C2C=CC(=[N+](CC)Cc3cccc(S(=O)(=O)O)c3)C=C2)c2ccccc2S(=O)(=O)O)cc1`, the growth is 92.7% (inactive).

As to `c1ccc2nc(N/N=C3\CCCCC3C3CCCCC3)ccc2c1` (stereo not given), the growth is 48.6% (inactive).

With `COc1ccc2nc(N/N=C(\C)c3ccccn3)cc(C)c2c1`, the growth was -89.7% (active).

With `O=C(c1ccc(Cl)cc1)c1ccc(Cl)cc1`, the growth is 114% (inactive).

Regarding `C[C@]12CC[C@H](O)CC1=CC[C@@H]1[C@@H]2CC[C@]2(C)C(c3cccnc3)=CC[C@@H]12`, the growth was 36.9% (inactive).

`Cc1cc(C)c(C(=O)c2cccs2)c(C)c1`: the growth is 100% (inactive).
